# High-throughput results (PubChem BioAssay)
# Most compounds without a hit are left out; they make up all but 6.7% or so of the library.
# C diff HTS: C. difficile growth inhibition; Clostridium difficile clinical isolate growth, OD600, 24 h; active compounds read low; growth activity, negative = inhibition, % at 16 µg/mL (by protocol); actives 0.25% (n = 86,000);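 active means mean growth activity at or below -80% and every replicate also at or below -80%; inconclusive means mean at or below -80% but some replicate above -80%; inactive means mean growth activity above -80%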;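 further: 0% = DMSO wells and -100% = levofloxacin 16 µg/mL wells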
# Pf Dd2 inh: P. falciparum Dd2 growth inhibition | SYBR Green, 72 h; active compounds read low | activity change, % at 10 µM | actives 2.3% (n = 94,000); in the data active means activity change below about -80%; inconclusive means no clear call, values can overlap the other calls
# T cruzi growth-1: inhibitors of T. cruzi proliferation. T. cruzi beta-gal in NIH3T3, GalScreen luminescence, 90 h. inhibition, % at 8.34 µM. actives 5.9% (n = 77,000). AID 624255;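 active means mean inhibition above about 93%, with at least 55% of replicates each passing it, limit read from the data, passing the limit was not always enough; inconclusive means only one of those two conditions holds; inactive means neither condition holds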
# T cruzi growth-2: blocks T. cruzi growth in NIH3T3 host cells. AID 651739. T. cruzi beta-gal in NIH3T3, GalScreen luminescence, 90 h. inhibition, % at 8.35 µM. shares compounds with T cruzi growth-1. actives 72% (n = 5,600);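 active means mean replicate inhibition above about 95% and at least 55% of replicates individually reaching it, limit read from the data; inconclusive means only one of the two criteria is met; inactive means neither criterion is met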
# T cruzi growth-3: blocks T. cruzi growth in NIH3T3 host cells; shares compounds with T cruzi growth-1; T. cruzi beta-gal in NIH3T3, GalScreen luminescence, 90 h; actives 21% (n = 5,600); inhibition, % at 2.09 µM;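 active means mean inhibition above about 95%, with at least 55% of replicates also reaching it, limit read from the data; inconclusive means meets just one of the two conditions; inactive means meets neither condition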;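 further: plate controls were neutral control median for no effect and positive control median for full effect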
# NIH3T3 tox: NIH/3T3 (mouse) viability loss. shares compounds with T cruzi growth-1. NIH/3T3 viability, CellTiter-Glo ATP luminescence, 90 h. cytotoxicity (signal decrease), % at 8.35 µM. actives 14% (n = 5,600). AID 651742;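 active means mean signal decrease across replicates above about 35% based on untreated-well scatter, with enough replicates individually passing, limit read from the data; inconclusive means no rule stated though some were filed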;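 further: 0% = median of neutral control wells and 100% = median of positive control wells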
# NIH3T3 tox 2: NIH/3T3 (mouse) viability loss; actives 56% (n = 5,600); AID 651744; NIH/3T3 viability, CellTiter-Glo ATP luminescence, 90 h; inhibition, % at 24.9 µM; shares compounds with T cruzi growth-1;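 active means mean loss of cell viability signal at or above a set limit, and enough replicates individually reaching it; inconclusive means meets only the mean limit or only the replicate share; inactive means meets neither condition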;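 further: 0% = median of neutral control wells and 100% = median of positive control wells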
# The depositor's hits bear a star; ? = inconclusive; . = not tested or not shown.
SMILES,C diff HTS,Pf Dd2 inh,T cruzi growth-1,T cruzi growth-2,T cruzi growth-3,NIH3T3 tox,NIH3T3 tox 2
Cn1cnc(S(=O)(=O)N2CCCCN3[C@H](CO)[C@H](c4ccc(-c5ccc(F)cc5)cc4)[C@@H]3C2)c1,6,29,1,.,.,.,.
C[C@H](CO)N1C[C@H](C)[C@H](CN(C)C(=O)Cc2cccnc2)Oc2ncc(-c3ccccc3)cc2C1=O,.,-20,-4,.,.,.,.
C[C@@H]1CCCCO[C@H](CN(C)C(=O)Cc2ccccc2)[C@H](C)CN([C@@H](C)CO)C(=O)c2cc(NC(=O)Nc3ccc(C(F)(F)F)cc3)ccc2O1,2,-70,81,.,.,.,.
C[C@H]1CCCCO[C@@H](CN(C)S(=O)(=O)c2cccs2)[C@@H](C)CN([C@@H](C)CO)C(=O)c2cc(NC(=O)Nc3ccc(C(F)(F)F)cc3)ccc2O1,-10,-89*,?,96*,110*,-13,7
COCC(=O)Nc1ccc2c(c1)OC[C@@H](C)N(CCC(F)(F)F)C[C@@H](C)[C@H](OC)CN(C)C2=O,1,3,14,.,.,.,.
COc1ccc(S(=O)(=O)N(C)C[C@H]2Oc3ccc(NC(=O)Cn4cnnn4)cc3C(=O)N([C@@H](C)CO)C[C@H]2C)cc1,-6,-16,100*,37,-33,10,6
C[C@@H]1CCCCO[C@H](CN(C)C(=O)Nc2ccccc2)[C@@H](C)CN([C@H](C)CO)C(=O)c2cc(NC(=O)C3CCCCC3)ccc2O1,4,-11,56,.,.,.,.
CN(C)C(=O)c1ccc(-c2ccc3c(c2)[C@@H]2[C@@H](CCN2C(=O)C2CCCCC2)[C@@H](CO)N3C)cc1,-2,-31,.,.,.,.,.
CC(C)C#Cc1ccc2c(c1)O[C@@H](CN(C)C(=O)Nc1ccccc1)[C@H](C)CN([C@@H](C)CO)S2(=O)=O,-7,-22,.,.,.,.,.
C[C@@H]1CN([C@@H](C)CO)C(=O)c2c(c3ccccc3n2C)-c2ccccc2CO[C@@H]1CN(C)S(=O)(=O)c1ccccc1,.,-30,27,.,.,.,.
O=C(Nc1cccc(F)c1)N1CCCCN2[C@H](CO)[C@@H](c3ccc(C#Cc4ccccc4)cc3)[C@H]2C1,19,-66,60,.,.,.,.
CCCN1C[C@@H](C)[C@H](OC)CN(C)C(=O)c2cc(NC(=O)Nc3cccc(OC)c3)ccc2OC[C@H]1C,.,.,102*,110*,75,-2,54*
CC(=O)N(C)C[C@H]1Oc2cc(C#CC3CCCC3)ccc2S(=O)(=O)N([C@H](C)CO)C[C@H]1C,-5,-21,102*,96*,84,-2,62*
CN(C)c1ccc2c(c1)[C@H]1C[C@H](CC(=O)NCc3ccc(-c4ccccc4)cc3)O[C@@H](CO)[C@H]1O2,-8,-37,114*,110*,102*,5,4
COc1ccc(CN(C)C[C@H]2OCCCC[C@@H](C)Oc3ccc(NS(=O)(=O)c4ccc(Cl)cc4)cc3C(=O)N([C@H](C)CO)C[C@H]2C)cc1,1,-71,119*,115*,92,34,106*
CC(=O)N(C)C[C@@H]1Oc2cc(C#CC3CCCC3)ccc2S(=O)(=O)N([C@H](C)CO)C[C@@H]1C,2,-26,51,.,.,.,.
COc1cccc(S(=O)(=O)Nc2ccc3c(c2)C(=O)N(C)[C@@H]2CC[C@@H](CC(=O)O)O[C@H]2CO3)c1,-3,6,1,.,.,.,.
O=C(NCC[C@@H]1CC[C@@H](NS(=O)(=O)c2ccc(F)cc2)[C@H](CO)O1)c1ccccc1F,-6,7,.,.,.,.,.
COCC#Cc1ccc([C@H]2[C@@H](CO)N3CCCCN(C(=O)Nc4cc(F)ccc4F)C[C@H]23)cc1,2,-52,101*,104*,62,-1,89*
COc1ccc(S(=O)(=O)Nc2ccc3c(c2)CC(=O)N([C@H](C)CO)C[C@@H](C)[C@@H](CN(C)Cc2ccccc2)O3)cc1,-4,-9,87,.,.,.,.
C[C@@H]1CCCCO[C@@H](CN(C)CC2CC2)[C@H](C)CN([C@H](C)CO)C(=O)c2cc(NC(=O)Nc3ccc(F)cc3)ccc2O1,3,12,83,.,.,.,.
COc1ccc(S(=O)(=O)Nc2cccc3c2O[C@H](CN(C)C(=O)NC2CCCCC2)[C@H](C)CN([C@@H](C)CO)C3=O)cc1,-1,-38,65,.,.,.,.
O=C(C1CCCC1)N1CCCCN2[C@H](CO)[C@H](c3ccc(C#CC4(O)CCCC4)cc3)[C@@H]2C1,-11,6,103*,99*,76,9,26
C[C@@H]1CN([C@@H](C)CO)C(=O)c2cc(NS(=O)(=O)c3ccc(Cl)cc3)ccc2O[C@@H]1CN(C)Cc1ccc(C(F)(F)F)cc1,20,8,126*,96*,46,68*,104*
CO[C@@H]1CN(C)C(=O)c2cc(NS(C)(=O)=O)ccc2OC[C@H](C)N(C(=O)CC2CC2)C[C@@H]1C,-1,10,-18,.,.,.,.
SMILES,C diff HTS,Pf Dd2 inh,T cruzi growth-1,T cruzi growth-2,T cruzi growth-3,NIH3T3 tox,NIH3T3 tox 2
C[C@@H]1CN([C@H](C)CO)C(=O)Cc2cc(NC(=O)C3CCCCC3)ccc2O[C@@H]1CN(C)S(=O)(=O)c1ccc(Cl)cc1,5,-6,79,.,.,.,.
COc1ccc(NC(=O)N2CCCCN3[C@H](C2)[C@H](c2ccc(C#Cc4ccccn4)cc2)[C@@H]3CO)cc1,-1,-5,84,.,.,.,.
CC(C)CC#Cc1cnc2c(c1)C(=O)N([C@H](C)CO)C[C@H](C)[C@@H](CN(C)Cc1ccc(F)cc1)O2,5,-30,48,.,.,.,.
Cc1noc(C)c1NC(=O)Nc1ccc2c(c1)C(=O)N(C)[C@@H]1CC[C@H](CC(=O)N[C@H]3CCN(Cc4ccccc4)C3)O[C@H]1CO2,15,9,104*,?,2,1,-4
C[C@@H]1CN([C@H](C)CO)C(=O)Cc2cc(NC(=O)Cc3ccccc3)ccc2O[C@@H]1CN(C)C(=O)Nc1ccc2c(c1)OCO2,0,-19,-5,.,.,.,.
O=C(C[C@@H]1CC[C@@H]2[C@H](COC[C@H](O)CN2Cc2cccc(Cl)c2)O1)Nc1nccs1,-6,-31,68,.,.,.,.
OC[C@H]1[C@H](c2ccc(C3=CCCC3)cc2)[C@H]2CN(CCC(F)(F)F)CCCCN21,-3,30,74,.,.,.,.
C[C@H](NC(=O)[C@@H]1[C@@H](CO)[C@@H]2Cn3c(cccc3=O)[C@H]1N2Cc1ccncc1)c1ccccc1,-4,18,17,.,.,.,.
